Assay [1] relates to Wnt5a (protein binding on small-molecule microarray). In words: small molecules binding Wnt5a protein – biophysical, small-molecule microarray, 635/667 nm fluorescence, primary screen (AID 1142).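 Also: fluorescence read at 667 nm with signal to noise per printed feature.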 The note with it: 635 nm fluorescence, higher = more signal.
Assay [2] in a line: ATP-based viability of Huh7 replicon cells – cell-based, CellTiter-Glo luminescence, basal, 48 h, cytotoxicity control for HCV replication inhibitor project, primary screen (AID 1143).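 Also: Huh7 hepatoma cells carrying a hepatitis C replication reporter with no stimulus; test concentration not given here.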 As to conditions: higher = more signal, called active from +8 up or from −8 down.
Assay [3] can be described thus: Pseudomonas biofilm growth suppression – PAO1 strain, BacTiter-Glo luminescence, LB-PBS, primary screen (AID 1144). As to conditions: P. aeruginosa PAO1 biofilm, 12 h, higher = more signal.
A short description of assay [4]: basal CRE-LacZ reporter activity in PC12 – cell-based, unstimulated, primary screen (AID 1145). The note with it: no forskolin, luminescence, 4.5 h, higher = more signal, called active from +8 up or from −8 down.
Assay [5] is described as follows: forskolin-driven CRE-LacZ activity in PC12 – cell-based, CRE-LacZ reporter, forskolin-stimulated, primary screen (AID 1146).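 Also: PC12 cells with 6xCRE LacZ reporter stimulated by forskolin 10 µM; beta-galactosidase reporter signal reflecting CREB driven transcription.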 The note with it: luminescence, 4.5 h, higher = more signal, called active from +8 up or from −8 down.
Assay [6] deals with Streptavidin (Streptomyces avidinii) (UniProt P22629). In words: compounds binding control protein streptavidin – biophysical, small-molecule microarray, 635/667 nm fluorescence, artefact control for SMM compound annotation, primary screen (AID 1147).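 Also: signal reflects streptavidin binding to arrayed compounds as a control protein.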 As to conditions: higher = more signal.
The nature of assay [7]: probe aInhba binding on compound microarray – biochemical, small-molecule microarray, 635/667 nm fluorescence, primary screen (AID 1148).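 Also: score merges 667nm spot fluorescence with signal-to-noise for antibody binding to printed compounds.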 As to conditions: higher = more signal.
Assay [8] addresses Torsin-1A (Homo sapiens) (UniProt O14656). As to the kind of experiment: TOR1A wild-type binding on microarray – cell lysate, small-molecule microarray, lysate, 635/667 nm, primary screen (AID 1149). The note with it: COS7 hTOR1A-WT lysate, 635 nm fluorescence, higher = more signal.
Assay [9] shares this target. As to the kind of experiment: torsin A mutant lysate binding on microarrays – cell lysate, small-molecule microarray, COS7 lysate, 635/667 nm fluorescence, primary screen (AID 1150).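 Also: score pools 667 nm emission and signal to noise measuring lysate protein binding.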 The note with it: COS7 hTOR1A mutant lysate, 635 nm fluorescence, higher = more signal.
Assay [10] relates to Sonic hedgehog protein (Shh). In words: Sonic hedgehog microarray binding compounds – biochemical, small-molecule microarray, 635/667 nm fluorescence, primary screen (AID 1151).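 Also: Shh protein binding to compounds spotted on small-molecule microarray slides; score combines spot fluorescence intensity with signal-to-noise across triplicate slides.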 The note with it: 635 nm fluorescence, higher = more signal.
Assay [11] is described as follows: optical density shifts of acrAB sulA E. coli – strain DRC41, OD650, 48 h, E. coli filamentation inducer project, primary screen (AID 1152).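 Also: E. coli MC1000 strain DRC41 lacking acrAB efflux pump and sulA.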 The note with it: higher = more signal, called active from +8 up or from −8 down.
Assay [12] can be described thus: probe aLefty1 binding on compound microarray – biochemical, small-molecule microarray, 635/667 nm fluorescence, primary screen (AID 1153).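 Also: score merges spot fluorescence with signal-to-noise ratio from the scanned slide images.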 The note with it: higher = more signal.
Assay [13] is described as follows: plasmodial surface anion channel blockers, osmotic lysis – cell-based, P. falciparum Indochina, OD700, 1 h, primary screen (AID 1154). As to conditions: P. falciparum Indochina infected RBC osmotic lysis, higher = more signal, called active from +8 up or from −8 down.
The nature of assay [14]: plasmodial surface anion channel blockers, osmotic lysis – cell-based, P. falciparum Indochina, OD700, 2 h, primary screen (AID 1155).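 Also: lysis reports solute entry through the parasite surface anion channel PSAC.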 As to conditions: P. falciparum Indochina infected erythrocytes, higher = more signal, called active from +8 up or from −8 down.
A short description of assay [15]: changes in parasitized red cell lysis, either direction – P. falciparum Indochina, OD700, 3 h, PSAC antagonist project, primary screen (AID 1156). The note with it: P. falciparum-infected erythrocytes, osmotic lysis, higher = more signal, called active from +8 up or from −8 down.
Assay [16] is described as follows: plasmodial surface anion channel blockers, osmotic lysis – cell-based, P. falciparum Indochina, OD700, 18 h, primary screen (AID 1157). The note with it: P. falciparum Indochina infected erythrocytes, osmotic lysis OD700, 18 h; higher = more signal, called active from +8 up or from −8 down.
Assay [17] in a line: S6 kinase pathway phospho-S6 level changes – cell-based, A549, cytoblot, luminescence, serum-stimulated, primary screen (AID 1158).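 Also: serum-stimulated A549 lung adenocarcinoma cells; signal is phosphorylated S6 detected by cytoblot immunostaining with HRP secondary.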 As to conditions: 5 h, higher = more signal.
For assay [18], the target named is NADPH oxidase 2 (Homo sapiens) (UniProt P04839). As to the kind of experiment: compounds shifting NOX2 Amplex Red fluorescence – cell-based, HEK293-NOX2, PMA-stimulated, NOX inhibitor project, primary screen (AID 1159). Also: test concentration not given here. The note with it: 45 min, higher = more signal, called active from +8 up or from −8 down.
Assay [19] addresses NADPH oxidase 4 (Homo sapiens) (UniProt Q9NPH5). In words: compounds shifting NOX4 Amplex Red fluorescence – cell-based, HEK293-NOX4, tetracycline-induced, NOX inhibitor project, primary screen (AID 1160). As to conditions: HEK293-NOX4, Amplex Red H2O2 fluorescence, 45 min; higher = more signal, called active from +8 up or from −8 down.
Assay [20] has as its target NADPH oxidase 5 (Homo sapiens) (UniProt Q96PH1). In words: compounds shifting NOX5 Amplex Red fluorescence – cell-based, HEK293-NOX5, NOX inhibitor project, primary screen (AID 1161). The note with it: HEK293-NOX5, ionomycin, 45 min, higher = more signal.

The source made the active and inactive calls. Unless noted, no rule for the calls is given here.

Data on four compounds can be found in PubChem BioAssay.

Chain of Streptavidin (Streptomyces avidinii) (P22629 whole entry, looked up): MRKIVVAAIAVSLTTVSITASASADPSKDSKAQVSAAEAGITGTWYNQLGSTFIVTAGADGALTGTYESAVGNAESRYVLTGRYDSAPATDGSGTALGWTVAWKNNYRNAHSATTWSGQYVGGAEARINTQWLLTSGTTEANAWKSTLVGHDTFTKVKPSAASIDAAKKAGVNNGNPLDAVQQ
Chain of NADPH oxidase 2 (Homo sapiens) (P04839 whole entry, looked up): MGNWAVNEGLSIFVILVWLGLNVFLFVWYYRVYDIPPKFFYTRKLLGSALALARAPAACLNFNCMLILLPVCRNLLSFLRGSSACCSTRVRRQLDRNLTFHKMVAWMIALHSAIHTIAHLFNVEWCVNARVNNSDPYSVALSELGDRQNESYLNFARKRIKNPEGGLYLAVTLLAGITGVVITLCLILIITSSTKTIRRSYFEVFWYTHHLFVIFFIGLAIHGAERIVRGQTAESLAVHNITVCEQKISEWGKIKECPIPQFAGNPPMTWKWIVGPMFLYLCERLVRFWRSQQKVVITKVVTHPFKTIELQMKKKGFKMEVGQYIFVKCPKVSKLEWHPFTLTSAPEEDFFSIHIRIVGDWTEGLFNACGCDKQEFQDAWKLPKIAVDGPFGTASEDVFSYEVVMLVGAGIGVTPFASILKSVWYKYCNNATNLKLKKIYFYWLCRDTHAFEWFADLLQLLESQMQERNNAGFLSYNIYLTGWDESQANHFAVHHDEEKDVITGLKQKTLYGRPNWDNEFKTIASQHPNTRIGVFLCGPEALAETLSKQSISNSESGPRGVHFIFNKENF
Chain of NADPH oxidase 4 (Homo sapiens) (Q9NPH5 whole entry, looked up): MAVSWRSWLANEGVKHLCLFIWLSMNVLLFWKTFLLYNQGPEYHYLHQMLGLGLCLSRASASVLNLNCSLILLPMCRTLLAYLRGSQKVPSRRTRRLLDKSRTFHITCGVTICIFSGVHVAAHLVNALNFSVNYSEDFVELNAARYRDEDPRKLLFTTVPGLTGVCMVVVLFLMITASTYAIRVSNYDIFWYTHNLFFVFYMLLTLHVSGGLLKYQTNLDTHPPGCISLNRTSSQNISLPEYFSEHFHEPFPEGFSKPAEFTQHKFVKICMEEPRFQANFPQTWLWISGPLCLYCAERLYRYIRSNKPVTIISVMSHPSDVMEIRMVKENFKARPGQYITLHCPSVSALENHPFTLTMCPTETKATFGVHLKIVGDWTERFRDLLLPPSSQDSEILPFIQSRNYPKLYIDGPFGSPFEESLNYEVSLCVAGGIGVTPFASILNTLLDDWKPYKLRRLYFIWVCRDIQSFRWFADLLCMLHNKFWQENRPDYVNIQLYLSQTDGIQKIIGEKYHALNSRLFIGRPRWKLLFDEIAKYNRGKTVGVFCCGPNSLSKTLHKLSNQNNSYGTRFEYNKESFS
Chain of Torsin-1A (Homo sapiens) (O14656 whole entry, looked up): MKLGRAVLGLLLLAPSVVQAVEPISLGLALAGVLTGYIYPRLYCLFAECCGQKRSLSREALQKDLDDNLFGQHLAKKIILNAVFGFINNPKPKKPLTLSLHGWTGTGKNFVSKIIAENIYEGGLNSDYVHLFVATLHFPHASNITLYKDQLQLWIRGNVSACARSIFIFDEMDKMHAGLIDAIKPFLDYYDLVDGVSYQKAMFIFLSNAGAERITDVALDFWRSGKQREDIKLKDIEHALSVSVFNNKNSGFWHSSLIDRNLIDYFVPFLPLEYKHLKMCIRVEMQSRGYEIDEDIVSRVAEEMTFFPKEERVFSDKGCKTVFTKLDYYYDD
Chain of NADPH oxidase 5 (Homo sapiens) (Q96PH1 whole entry, looked up): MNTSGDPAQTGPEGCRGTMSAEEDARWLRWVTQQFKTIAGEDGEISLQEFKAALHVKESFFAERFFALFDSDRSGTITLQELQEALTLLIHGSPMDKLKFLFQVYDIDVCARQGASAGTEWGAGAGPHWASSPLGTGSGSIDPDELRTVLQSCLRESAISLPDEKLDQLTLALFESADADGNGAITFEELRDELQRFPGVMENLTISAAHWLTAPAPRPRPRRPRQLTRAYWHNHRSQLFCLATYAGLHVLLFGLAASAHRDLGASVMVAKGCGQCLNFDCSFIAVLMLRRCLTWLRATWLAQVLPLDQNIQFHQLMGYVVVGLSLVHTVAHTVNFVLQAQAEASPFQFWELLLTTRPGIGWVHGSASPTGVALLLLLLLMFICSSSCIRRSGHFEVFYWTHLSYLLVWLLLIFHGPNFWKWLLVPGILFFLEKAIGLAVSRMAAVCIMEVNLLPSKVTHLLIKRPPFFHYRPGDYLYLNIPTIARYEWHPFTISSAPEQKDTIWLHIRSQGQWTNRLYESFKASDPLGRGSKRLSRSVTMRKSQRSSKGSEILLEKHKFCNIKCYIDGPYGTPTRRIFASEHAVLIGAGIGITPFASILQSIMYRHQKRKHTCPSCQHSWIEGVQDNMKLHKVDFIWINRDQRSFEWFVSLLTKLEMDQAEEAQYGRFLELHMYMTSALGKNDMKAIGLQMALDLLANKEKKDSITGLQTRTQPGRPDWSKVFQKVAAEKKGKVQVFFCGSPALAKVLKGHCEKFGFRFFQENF

For `COc1ccc([Si](C)(C)[C@@H]2[C@@H](CC(=O)N(CCO)Cc3ccccc3)O[C@]3(C(=O)N(Cc4ccc(N5CCC5=O)cc4)c4ccccc43)[C@H]2C)cc1`, the composite z-score was -0.0009 in assay [1]; -0.301 in [6]; -0.318 in [7]; -0.0822 with Torsin-1A (Homo sapiens) [8]; 0.134 with Torsin-1A (Homo sapiens) [9]; 0.7 in assay [10]. In [12], this compound displayed a composite z-score of -0.399. Moreover, the z-score in [2] is -5.9 (inactive); in assay [3], -0.259 (inactive); in assay [4], 5.16 (inactive); in assay [5], 0.0245 (inactive); in assay [11], 1.12 (inactive); in assay [13], 6.38 (inactive). Besides, the z-score in [14] was 0.924 (inactive); in [15], -0.709 (inactive); in assay [16] it was -1.27 (inactive); in assay [17], 0.838; in [18] it was 1.53 (inactive); in [19], 1.41 (inactive). For the same compound, the z-score in [20] came to 3.52.
Consider `CCOC(=O)C1=CC[C@@H](c2ccc(F)cc2)N(S(=O)(=O)c2ccc(C)cc2)[C@H]1c1ccc([N+](=O)[O-])cc1`, for which the composite z-score in [1] is 0.0382; in assay [6] it was 0.812; in assay [7] it was 0.0131; in the assay with Torsin-1A (Homo sapiens) [8] it was -0.116; with Torsin-1A (Homo sapiens) [9], 0.599; in assay [10] it was -0.0316. In assay [12], this compound registered a composite z-score of -0.0946. The z-score in [2] was -2.52 (inactive); in assay [3] it was -1.24 (inactive); in assay [4] it was -1.73 (inactive); in [5], 0.66 (inactive); in assay [11], 0.251 (inactive); in assay [13], 1.83 (inactive). In addition, the z-score in [14] was 1.12 (inactive); in assay [15], -0.186 (inactive); in assay [16] it was 1.22 (inactive); in [17], -0.399; in assay [18], 1.36 (inactive); in assay [19], 0.856 (inactive). Also, the z-score in assay [20] came to 1.4.
Regarding `C=CC[C@]1(C(=O)NCc2ccccc2)COC(c2ccc(OCCCO)cc2)=N1`, the composite z-score in [1] was 0.602; in [6], -0.479; in assay [7], 0.0503; in the assay with Torsin-1A (Homo sapiens) [8], 0.29; with Torsin-1A (Homo sapiens) [9], 1.52; in assay [10], -0.88. For the same compound, the composite z-score in assay [12] was 0.743. The z-score was -3.63 (inactive) in assay [2]; 0.271 (inactive) in assay [3]; 1.38 (inactive) in [4]; -0.505 (inactive) in assay [5]; 0.553 (inactive) in assay [11]; 20.7 (active) in assay [13]. The z-score in assay [14] was 6.37 (inactive); in [15], 1.44 (inactive); in [16], 0.541 (inactive); in [17], -0.429; in assay [18] it was -2.18 (inactive); in assay [19], 0.00403 (inactive). In addition, in assay [20], the z-score is -2.1.
In the case of `COCCCN1C(=O)[C@@]2(Cc3ccccc31)c1ccccc1C(=O)N(Cc1ccccc1OC)[C@H]2c1ccc(CO)cc1`, the composite z-score is -0.0515 in assay [1]; -0.111 in assay [6]; -0.108 in [7]; -0.596 in the assay with Torsin-1A (Homo sapiens) [8]; -0.274 in the assay with Torsin-1A (Homo sapiens) [9]; 0.0923 in assay [10]. In assay [12], the composite z-score stood at 0.193. The z-score is 0.532 (inactive) in assay [2]; 0.53 (inactive) in assay [3]; 0.0279 (inactive) in assay [4]; 1.2 (inactive) in [5]; 0.168 (inactive) in [11]; 0.883 (inactive) in [13]. Also, the z-score in [14] is 0.216 (inactive); in assay [15] it was 0.0049 (inactive); in assay [16] it was -0.185 (inactive); in assay [17], 0.592; in [18], 0.0278 (inactive); in assay [19], 0.545 (inactive). For the same compound, in assay [20], the z-score was determined as 1.41.
